Results filed as inconclusive are left out. The source made the active and inactive calls. Calls follow the shape of the dose curve; as a rule, active = well fitted curve in the direction sought with a large enough effect; inconclusive = small, poorly fitted or top-dose-only effect, or another doubt; inactive = no such curve, though single readings can be large; an effect the other way counts as inactive or inconclusive.
Key:
HACAT = assay: qHTS assay to identify novel small-molecules to repurpose for Merkel cell carcinoma treatment (AID 1296009); settings: MCC and control cell lines, CellTiter-Glo viability, 72 h; at 44.8 µM (top of the series) unless noted; also: nearly all actives have a fitted effect of over 60% in size
In short: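 qHTS format: cells treated with library compounds in DMSO across 8 (NPC) or 11 (MIPE) concentrations. Readout after 72 hr at 37 degree celsius was CellTiter-Glo luminescence.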

C33A = assay: Primary qHTS to identify gynecologic anti-cancer compounds using libraries of approved drugs and bioactive compounds (AID 1345084); settings: Gynecologic cancer cell panel viability, ATPlite luminescence, 48 h; series mostly up to 57.5 µM; also: % is scaled to controls: 0 for no effect and ±100 for the full control effect; nearly all actives have a fitted effect of over 55% in size
In short: (§1)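 Five-concentration response, 48 h; readout is ATP-driven luciferase luminescence.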

CAOV3 = assay: as above; settings: Gynecologic cancer cell panel viability, ATPlite luminescence, 48 h; series mostly up to 57.5 µM
In short: as §1

CASKI = assay: as above; settings: Gynecologic cancer cell panel viability, ATPlite luminescence, 48 h; series mostly up to 57.5 µM
In short: as §1

Es-2 = assay: as above; settings: Gynecologic cancer cell panel viability, ATPlite luminescence, 48 h; series mostly up to 57.5 µM
In short: as §1

HeLa = assay: as above; settings: Gynecologic cancer cell panel viability, ATPlite luminescence, 48 h; series mostly up to 57.5 µM
In short: as §1

Hek293T = assay: as above; settings: Gynecologic cancer cell panel viability, ATPlite luminescence, 48 h, control line for the selectivity index; series mostly up to 57.5 µM
In short: as §1

JEG-3 = assay: as above; settings: Gynecologic cancer cell panel viability, ATPlite luminescence, 48 h; series mostly up to 57.5 µM
In short: as §1

CCOC(=O)COc1ccc2c(c1)C[C@@H](NC[C@H](O)c1cccc(Cl)c1)CC2
inactive: outcome (HACAT) | Potency (C33A) | Potency (CAOV3) | outcome (CASKI) | Potency (Es-2) | Potency (HeLa) | Potency (Hek293T) | Potency (JEG-3)

COc1ccc(/C=C/C(=O)N2CCCC2)cc1
inactive: outcome (HACAT) | Potency (C33A) | Potency (CAOV3) | outcome (CASKI) | Potency (Es-2) | Potency (HeLa) | Potency (Hek293T) | Potency (JEG-3)

O=C(O)c1ccncc1Nc1nn(CCN2CCC(F)(F)CC2)c2ccc(F)cc12
inactive: outcome (HACAT) | Potency (C33A) | Potency (CAOV3) | outcome (CASKI) | Potency (Es-2) | Potency (HeLa) | Potency (Hek293T) | Potency (JEG-3)

COC(=O)C1=CO[C@@H](O[C@@H]2O[C@H](CO)[C@@H](O)[C@H](O)[C@H]2O)[C@H]2[C@@H]1[C@H](O)[C@H](O)[C@]2(C)O
inactive: outcome (HACAT) inactive [at 17.4 µM] | Potency (C33A) | Potency (CAOV3) | outcome (CASKI) | Potency (Es-2) | Potency (HeLa) | Potency (Hek293T) | Potency (JEG-3)

OC[C@H]1O[C@@H](OC[C@H]2O[C@@H](OCc3ccccc3)[C@H](O)[C@@H](O)[C@@H]2O)[C@H](O)[C@@H](O)[C@@H]1O
inactive: outcome (HACAT) inactive [at 17.4 µM] | Potency (C33A) | Potency (CAOV3) | outcome (CASKI) | Potency (Es-2) | Potency (HeLa) | Potency (Hek293T) | Potency (JEG-3)

COc1ccc(-n2[nH]c3c(cnc4ccccc43)c2=O)cc1
inactive: outcome (HACAT) | Potency (C33A) | Potency (CAOV3) | outcome (CASKI) | Potency (Es-2) | Potency (HeLa) | Potency (Hek293T) | Potency (JEG-3)

CCC(C)C(=O)O[C@H]1[C@@H](O[C@H]2O[C@H](CO)[C@@H](O)[C@H](O)[C@H]2O)O[C@H](CO)[C@@H](O)[C@@H]1O (stereo partly drawn)
inactive: outcome (HACAT) inactive [at 17.4 µM] | Potency (C33A) | Potency (CAOV3) | outcome (CASKI) | Potency (Es-2) | Potency (HeLa) | Potency (Hek293T) | Potency (JEG-3)

OCC1OC(Oc2cc(O)cc(/C=C/c3ccc(OC4OC(CO)C(O)C(O)C4O)cc3O)c2)C(O)C(O)C1O (stereo not drawn)
inactive: outcome (HACAT) inactive [at 17.4 µM] | Potency (C33A) | Potency (CAOV3) | outcome (CASKI) | Potency (Es-2) | Potency (HeLa) | Potency (Hek293T) | Potency (JEG-3)

CC1=CC(=O)CC(C)(C)C1CCC(C)O[C@@H]1O[C@H](CO)[C@@H](O)[C@H](O)[C@H]1O (stereo partly drawn)
inactive: outcome (HACAT) | Potency (C33A) | Potency (CAOV3) | outcome (CASKI) | Potency (Es-2) | Potency (HeLa) | Potency (Hek293T) | Potency (JEG-3)

COc1c2cc(c(O[C@@H]3O[C@H](CO)[C@@H](O)[C@H](O)[C@H]3O)c1OC)CCCCC(O)CCc1ccc(O)c-2c1 (stereo partly drawn)
inactive: outcome (HACAT) inactive [at 17.4 µM] | Potency (C33A) | Potency (CAOV3) | outcome (CASKI) | Potency (Es-2) | Potency (HeLa) | Potency (Hek293T) | Potency (JEG-3)

COc1cncc(C#Cc2ccccn2)c1
inactive: outcome (HACAT) | Potency (C33A) | Potency (CAOV3) | outcome (CASKI) | Potency (Es-2) | Potency (HeLa) | Potency (Hek293T) | Potency (JEG-3)

Cc1cc(C)c2nc(-c3ccccn3)cc(C(=O)Nc3ccc(S(=O)(=O)Nc4onc(C)c4C)cc3)c2c1
inactive: outcome (HACAT) | Potency (C33A) | Potency (CAOV3) | outcome (CASKI) | Potency (Es-2) | Potency (HeLa) | Potency (Hek293T) | Potency (JEG-3)

CC[C@H]1OC(=O)[C@H](C)C(=O)[C@H](C)[C@@H](OC2O[C@H](C)C[C@H](N(C)C)[C@H]2O)[C@@H](C)C[C@@H](C)C(=O)/C=C/[C@]1(C)O (stereo partly drawn)
inactive: outcome (HACAT) inactive [at 17.4 µM] | Potency (C33A) | Potency (CAOV3) | outcome (CASKI) | Potency (Es-2) | Potency (HeLa) | Potency (Hek293T) | Potency (JEG-3)

COC(=O)C1=COC(O[C@@H]2O[C@H](CO)[C@@H](O)[C@H](O)[C@H]2O)[C@@H]2[C@@](C)(O)[C@@H](OC(=O)/C=C/c3ccccc3)C[C@]12O (stereo partly drawn)
inactive: outcome (HACAT) inactive [at 17.4 µM] | Potency (C33A) | Potency (CAOV3) | outcome (CASKI) | Potency (Es-2) | Potency (HeLa) | Potency (Hek293T) | Potency (JEG-3)

CC1(C)CC[C@]2(C(=O)O)CC[C@]3(C)C(=CCC4[C@@]5(C)C[C@@H](O)[C@H](O)[C@@](C)(CO)C5[C@H](O)C[C@]43C)[C@@H]2C1 (stereo partly drawn)
inactive: outcome (HACAT) inactive [at 17.4 µM] | Potency (C33A) | Potency (CAOV3) | outcome (CASKI) | Potency (Es-2) | Potency (HeLa) | Potency (Hek293T) | Potency (JEG-3)

C[C@@H]1O[C@@H](OC2C(O[C@H]3[C@H](O[C@H]4CC[C@@]5(C)C(CC[C@]6(C)C5CC=C5C7CC(C)(C)CC(O)[C@]7(C)CC[C@]56C)C4(C)C)O[C@H](C(=O)O)[C@@H](O)[C@@H]3O)OC(CO)C(O)C2O)[C@H](O)[C@H](O)[C@H]1O (stereo partly drawn)
inactive: outcome (HACAT) inactive [at 9.27 µM] | activity change, negative = cytotoxicity (C33A) 9.23% [at 11.6 µM] | activity change, negative = cytotoxicity (CAOV3) 0.0107% [at 11.6 µM] | activity change, negative = cytotoxicity (CASKI) 13.1% [at 11.6 µM] | activity change, negative = cytotoxicity (Es-2) 2.61% [at 11.6 µM] | activity change, negative = cytotoxicity (HeLa) 3.53% [at 11.6 µM] | activity change, negative = cytotoxicity (Hek293T) 5.4% [at 11.6 µM] | activity change, negative = cytotoxicity (JEG-3) 7.17% [at 11.6 µM]
